The values that follow come from PubChem BioAssay AID1347414 (National Center for Advancing Translational Sciences (NCATS), 2020).

SMILES strings stand for the structures. Inconclusive results are not listed. A number with no mark means an inactive call. The source made the active and inactive calls. Calls follow the shape of the dose curve; as a rule, active = well fitted inhibition curve with a large enough effect; inconclusive = small, poorly fitted or top-dose-only effect; inactive = no such curve, though single readings can be large or run the other way.
% is scaled to controls: 0 for no effect and ±100 for the full control effect; potency is read from the fitted curve at half-maximal effect.

The nature of the experiment: qHTS to identify inhibitors of the type 1 interferon - major histocompatibility complex class I in skeletal muscle: Secondary screen by immunofluorescence. Also: nearly all actives have a fitted effect of over 70% in size.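 As to activity change, negative = inhibition: digitonin at 100 µM served as the cytotoxic control.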 To be noted: C25cl48 myoblasts, IFN-b induced HLA-ABC immunofluorescence, 24 h; series mostly up to 49.8 µM; activity change, negative = inhibition: at the top concentration. A digest of the protocol:
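Immortalized human myoblasts C25cl48 were stimulated with 4.0 ng/ml IFN-beta and exposed to an 11-point 1:3 compound titration, top 50 uM, for 24 h at 37 C. They were then fixed and immunostained for HLA-ABC, and quantified by laser scanning cytometry.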
For orientation: In qHTS, concentration-response curves come from the screen itself.
`O=C(Nc1cn[nH]c1-c1nc2ccc(CN3CCOCC3)cc2[nH]1)NC1CC1`: the Potency is 2890 nM (active).

For the compound `CN1CCN(Cc2ccc(NC(=O)Nc3ccc(Oc4cc(NC(=O)C5CC5)ncn4)cc3)cc2C(F)(F)F)CC1`, the Potency was 64.7 nM (active). Same read-out and setting: under `Nc1nc(Nc2ccc(S(N)(=O)=O)cc2)nn1C(=O)c1c(F)cccc1F` stands 2050 nM (active).

`COC(=O)N[C@@H](C)CNc1nccc(-c2cn(C(C)C)nc2-c2cc(Cl)cc(NS(C)(=O)=O)c2F)n1`: the “activity change, negative = inhibition” value is -26.1%.
